PubChem BioAssay AID595 (National Center for Advancing Translational Sciences (NCATS), 2007)
About 310 (0.44%) of roughly 71,000 compounds were called active. Not shown: some 5% with an inconclusive outcome. Only a selection was taken, and actives are over-represented in it overall. A number with no mark means an inactive call. Calls follow the shape of the dose curve; as a rule, active = well fitted curve in either direction with a large enough effect; inconclusive = small, poorly fitted or top-dose-only effect, or another doubt; inactive = flat fitted curve, though single readings scatter.

These compounds were tested on Hsp90 C-terminal peptide / TPR2A (Hop) interaction, human (assay: qHTS Assay for Disrupters of an Hsp90 Co-Chaperone Interaction). Settings: AlphaScreen TPR2A-His6 binding biotin-Hsp90 C-terminal peptide; series mostly up to 57 µM; activity change, negative = inhibition: at the top concentration.
Text: NIH Chemical Genomics Center [NCGC]
NIH Molecular Libraries Screening Centers Network [MLSCN]
Hsp90 (heat shock protein 90) is the essential molecular chaperone and it accounts for 1-2% of all cytosolic proteins and is critical for the activity of diverse cellular proteins that are involved in a variety of cellular processes, including development, cell cycle, and steroid hormone signaling. Its client proteins include signaling kinases such as IGF1R, Akt, v-Src, Raf-1; regulators of cell survival such as Bcr-Abl; and transcription factors such as mutated p53, estrogen and progesterone receptors. Hsp90 has emerged as an important target for cancer treatment due to its essential role in maintaining transformation and regulating the function of oncogenic signaling proteins.
The in vivo function of Hsp90 is regulated by the binding and hydrolysis of ATP at its N-terminal. Geldanamycin binds to ATP site and inhibit Hsp90 function. Geldanamycin and its analogues are under clinical trials in cancer patients.
This domain contains the binding site for tetratricopeptide repeat (TPR) domains on HOP (Hsp Organizing Protein). TPR is a structural motif used by a significant number of cochaperones by which the in vivo function of Hsp90 is regulated. TPR2A on HOP binds specifically to MEEVD motif of the C-terminal of Hsp90.
A homogeneous AlphaScreen is developed to assess the interaction between TPR2A and MEEVD motif of the C-terminal of Hsp90 by using the isolated TPR2A domain and a synthesized 20mer Hsp90 C terminal peptide. AlphaScreen is two bead-based proximity-dependent chemical energy transfer luminescent assay platform. TPR2A-His-6 and biotinylated Hsp90 C terminal peptide will bring streptavidin donor beads and nickel chelate acceptor beads to a proximity range (less than 200 nm), and subsequently lead a chemical luminescent reaction upon exciting donor beads with 680 nm laser. Inhibition of TPR2A and MEEVD motif interaction by small molecules could attenuate or abolish this chemical luminescent reaction.
Counter screening: Biotinylated-His-6 (PerkinElmer) can be utilized as a counter screen, as it serves as a linker to bring streptavidin beads and nickel chelate beads together. The counter screen can exclude alpha screen platform false positives due to small molecules being metal chelators, biotin analogues and imidazole analogues, or due to interfering with oxygen release from donor beads. Such an assay should be utilized to qualify any activity observed in this screen.
NCGC Assay Protocol Summary:
The assay was performed on 1536-well white plate (untreated solid bottom). Liquids were dispensed by 1536-well plate washer (Kalypsys, San Diego, CA). Plates were read on EnVision (PerkinElmer, Boston, MA).TPR2A-His6 was produced using a bacteria expression system and purified using a well developed method (Ghosh et al., 2000). Hsp90 C terminal 20-mer peptide with or without an N-terminal biotin group are synthesized using automated solid phase synthesis by the Yale Keck facility. The composition of assay buffer was (in mM) 25 HEPES, 100 KCl, 2 MgCl2 and 2 DTT; 0.1% BSA and 0.01% Tween-20. TPR2A-His6 binding to biotin-Hsp90 will bring streptavidin donor beads and nickel chelate acceptor beads (PerkinElmer) together and can be measured by Alpha reading by EnVision (PerkinElmer). Free Hsp90 blocks biotin-Hsp90 binding to TPR2 and serves as a positive control in the current asssay.
The assay was performed at room temperature. All compounds were screened as titrations from […] to 46 uM final concentration. The assay was performed in 1536-well format plates (untreated white solid bottom, Corning Inc.) as follows:
Sequence,Parameter,Value,Description
1,Reagent,3 uL TPR2A-His6,Final concentration was 5nM
2,Compound,23 nL,Final titration was from 0.7 nM to 46 uM
3,Time,15 minutes,Room temperature
4,Reagent,1 uL biotin-Hsp90,With and without free Hsp90. Final concentration was 10 nM for biotin-Hsp90 and 10uM for free Hsp90.
5,Time,1 hour,Room temperature
[…]
% is scaled to controls: 0 for no effect and ±100 for the full control effect; potency is read from the fitted curve at half-maximal effect.

SMILES | activity change, negative = inhibition | Potency
CCC[C@H]1C(=O)N2C(N(C)C)=Nc3ccc(C)cc3N2C1=O | -4.06% [at 26 µM] | –
CCOc1ccc(C(=O)N(Cc2ccc(N(C)C)cc2)C2CCS(=O)(=O)C2)cc1 (centres undefined) | -13% | –
CN1CCc2[nH]nc(-c3n[nH]c4c3CN(C)CC4)c2C1 | -1.93% [at 11 µM] | –
COc1ccc(OC)c(CN2C(=O)CCC2(C)C(=O)NC2CCCCCC2)c1 (centres undefined) | -12.8% | –
COCCn1c(=O)c(-c2cccs2)nc2cncnc21 | -3.38% | –
CCOc1c(OC)cc(C2C(C#N)=C(N)Oc3n[nH]c(-c4ccncc4)c32)cc1OC (centres undefined) | -6.32% | –
CN(CCCNC(=O)CN1C(=O)CC(C)(C)S(=O)(=O)c2ccccc21)C1CCCCC1 | -2.54% | –
CCCn1c(-c2ccc(F)cc2)nc2c(NCC3CCCN3CC)nc(C)nc21 (centres undefined) | -1.96% | –
O=C(Cl)c1ccc([N+](=O)[O-])cc1 | 0.785% | –
COc1ccc2[nH]cc(CCNc3ncnc4ccc(-c5ccccc5CN(C)C)cc34)c2c1 | -21.4% | –
Cc1n[nH]c(C)c1S(=O)(=O)N1CCCC(C(=O)NCC2COc3ccccc3O2)C1 (centres undefined) | -0.626% | –
N[C@H](C(=O)O)c1ccc(C(=O)O)c(O)c1 | -1.81% | –
COc1ccc(OC)c([C@H](O)CNC(=O)CN)c1 | -3.33% [at 26 µM] | –
Cc1cnc(CNc2ncncc2-c2ccccc2Cl)cn1 | 3.83% | –
N#C/C(=C\c1ccc(O)c(O)c1)C(=O)NCc1ccccc1 | -10.1% | –
COC(=O)C(CC(=O)Nc1cc(C)ccc1C)Nc1ccccc1OC (centres undefined) | -6.74% | –
CC[C@@H]1Cc2cc(O)ccc2C2=C1c1ccc(O)cc1C[C@H]2CC | -24.7% | –
COC(=O)c1c(-c2ccc(C)cc2)csc1N | -5.56% | –
Oc1ccc(O)c2c(O)cccc12 | -23.2% | –
CC(C)(O/N=C(\C(=O)N[C@@H]1C(=O)N2C(C(=O)[O-])=C(C[n+]3ccccc3)CS[C@@H]12)c1csc(N)n1)C(=O)O | -6.49% [at 26 µM] | –
CCCn1nnc2sc3c(c2c1=O)CCC(C)C3 (centres undefined) | -1.67% | –
COc1ccccc1-c1nc(NCc2cccs2)c2ccccc2n1 | -7.25% | –
CC(=O)Nc1ccc(S(=O)(=O)N2CCC(N(C)CCC(C)C)CC2)cc1 | -3.29% | –
CSc1ccc(S(=O)(=O)Nc2cccc(F)c2)cc1 | -0.401% | –
CCCCCCCCCCCC(=O)O | -1.69% | –

SMILES | activity change, negative = inhibition | Potency
O=C(c1cccc2ccccc12)N1CCN(c2ccccc2F)CC1 | 1.86% | –
Clc1ccc(C(c2ccc(Cl)cc2)n2cc[n+](C[C@@H](OCc3ccc(Cl)cc3Cl)c3ccc(Cl)cc3Cl)c2)cc1 | -23.7% | –
O=C(c1ccco1)N1CCC2(CC1)CN(c1ncccn1)C2 | -0.544% | –
C=CCNC(=O)CCCOc1cccc(C)c1 | -6.77% [at 11 µM] | –
COc1ccc(Cl)cc1NC(=O)C1CC(=O)N(c2ccc(F)cc2)C1 (centres undefined) | -6.06% | –
COc1cccc(Cn2c(=O)c(-c3ccccc3)nc3cnc(OC)nc32)c1 | -0.069% | –
C[C@H](CCC(=O)O)[C@H]1CC[C@@H]2[C@H]3CC[C@H]4C[C@H](O)CC[C@@]4(C)[C@@H]3CC[C@@]21C | -0.844% [at 11 µM] | –
COc1ccccc1CCn1c(=O)c(-c2cn(C)c3ccccc23)nc2cncnc21 | – | 631 nM [activator] (active)
C(=C\c1ccccc1)/CSc1nnc(-c2cccnc2)n1Cc1ccco1 | -3.91% | –
Cc1ccc(S(=O)(=O)Cn2nnnc2CN2CCN(Cc3ccc4c(c3)OCO4)CC2)cc1 | -1.83% | –
COC(=O)N1CCC[C@@]2(CCN(C(=O)NC(C)C)C2)C1 | -7.6% | –
NC1(C(=O)OCc2ccccc2)CCCC1 | -2.78% [at 11 µM] | –
CC(C)[C@@H](CC(=O)N[C@@H]1CCNC[C@H]1C(=O)N[C@H](CC(=O)N[C@@H](CCC(=O)O)CC(=O)O)Cc1ccccc1)NC(=O)C[C@H](CO)NC(=O)[C@@H]1CNCC[C@H]1N | -13.9% | –
CC(C)NC(=O)N1CCCC2(CCN(C(=O)c3cccn3C)CC2)C1 | -1.72% | –
CN(C)c1ccc(-c2nc(NCCN3CCOCC3)c3ccccc3n2)cc1 | -7.7% | –
O=c1c(-c2cccs2)nc2cnc(Oc3ccccc3)nc2n1-c1ccccc1 | -6.73% | –
CCCn1c(-c2ccc(F)cc2)nc2c(NC3CCN(Cc4ccccc4)C3)nc(C)nc21 (centres undefined) | -16.3% | –
CCN(CC)S(=O)(=O)N1CCC(C(=O)NC(C)CCc2ccccc2)CC1 (centres undefined) | -1.59% | –
CCCCNc1nc(C)nc2c1nc(-c1ccccc1)n2CCCCN(CC)CC | -3.31% | –
OC(COc1ccc2ccccc2c1)CN1CCOCC1 (centres undefined) | 1.54% | –
O=C(O)[C@@H](O)Cc1ccccn1 | -2.31% [at 11 µM] | –
C#CCCCCCCCCCCCCCCCC(=O)O | 2.03% | –
Cc1cc(Cl)ccc1N1C(=O)CC(SCCC(=O)O)C1=O (centres undefined) | -3.29% | –
N#Cc1cccc(-c2nc3cnc(N4CCNCC4)nc3n(C3CC3)c2=O)c1 | -4.38% | –
